About 83,000 compounds went through this panel and 20% of them were active in at least one assay; those are over-represented in the sample as a whole.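 In brief: 96-well plates, 48 h treatment, single concentration, percent growth endpoint.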 Values without a mark were called inactive. The source made the active and inactive calls. How the source made its calls: active means growth percent below 10; inactive means the rest.

The assay relates to MDA-MB-468 breast. Kind of assay: NCI-60 one-dose screen, 48 h (100 = growth as untreated, 0 = no growth, -100 = all killed). Conditions: 10 µM unless noted.
Consider `COc1ccc(/C=C(/C(=O)N2CCCC2)c2cc(OC)c(OC)c(OC)c2)cc1`, for which the growth is 11.6%.

On to `Cn1cc(-c2nc(-c3cn(C)c4ncccc34)cs2)c2cc(F)ccc21`, for which the growth is -8.46% (active).

As to `CS(=O)(=O)c1ccc(-c2[nH]c3ccc(F)cc3c2/C=N/O)cc1`, the growth is 93.7%.

Turning to `COc1ccc(-c2cc(Cc3cccs3)c(=O)n(Cn3cncn3)n2)cc1`, the growth was 102%.

For the molecule `O=C(NCCc1ccccn1)OCc1nc2nc(Cl)nc(N3CCOCC3)c2[nH]1`, the growth is 24.9%.

On to `Nc1ccn([C@@H]2O[C@H](COP(=O)(O)O[C@@H]3C[C@H](n4cc(F)c(=O)[nH]c4=O)O[C@@H]3COP(=O)(O)O[C@@H]3C[C@H](n4cc(F)c(=O)[nH]c4=O)O[C@@H]3COP(=O)(O)O[C@@H]3C[C@H](n4cc(F)c(=O)[nH]c4=O)O[C@@H]3COP(=O)(O)O[C@@H]3C[C@H](n4cc(F)c(=O)[nH]c4=O)O[C@@H]3COP(=O)(O)O[C@@H]3C[C@H](n4cc(F)c(=O)[nH]c4=O)O[C@@H]3COP(=O)(O)O[C@@H]3C[C@H](n4cc(F)c(=O)[nH]c4=O)O[C@@H]3COP(=O)(O)O[C@@H]3C[C@H](n4cc(F)c(=O)[nH]c4=O)O[C@@H]3COP(=O)(O)O[C@@H]3C[C@H](n4cc(F)c(=O)[nH]c4=O)O[C@@H]3COP(=O)(O)O[C@@H]3C[C@H](n4cc(F)c(=O)[nH]c4=O)O[C@@H]3COP(=O)(O)O[C@@H]3C[C@H](n4cc(F)c(=O)[nH]c4=O)O[C@@H]3COP(=O)(O)OCCOCCOCCOCCOCCOCCO)[C@H](O)C2O)c(=O)n1` (stereo partly specified), for which the growth was 77%.

With `C/C(=N/NC(N)=S)c1sc(Nc2cccc(Cl)c2)nc1C`, the growth was 47.3%.

With `COc1ccc(NC(=O)CSc2nc3ccccc3c(=O)n2CCc2ccccc2)cc1`, the growth was 87.7%.

`C/C=C1/CN(CCCCC)CC[C@H]1C(=O)c1cc2ccccc2[nH]1`: the growth was 90.7%.

On to `COc1ccc(CNC(=O)C(=O)[C@H](Cc2ccccc2)NC(=O)c2[nH]c3ccccc3c(=O)c2C)cc1`, for which the growth was 98.4%.

`COc1ccc(-c2cc(-c3cc(OC)ccc3OC)nc(N)c2C#N)cc1`: the growth was 70.2%.

Consider `CCNC(=O)Oc1ccc(/C(=C(/C)Cc2ccc(OC)cc2)c2ccc(OCCN3CCCC3)cc2)cc1`, for which the growth was 61.9%.

Take `O=c1[nH]nc(-c2ccc(Br)cc2)c2sc(NC(=S)Nc3ccc(Cl)cc3)nc12`: the growth was 110%.

As for `CS(=O)c1nccc(-c2c(-c3ccc(F)c(OCCc4ccccc4)c3)nc3sccn23)n1` (stereo unspecified), the growth was -39.4% (active).

For the molecule `COc1ccc(-c2nc(SC(C)C)nc(NNC(N)=S)c2C#N)cc1`, the growth is 21.2%.

In the case of `C[C@H]1OC(=O)/C=C/[C@@H](O)[C@@H](O)CCCCCCCC[C@@H]1O`, the growth was 97.2%.

With `N#Cc1c(-c2ccccc2)nc(SCC(=O)N2CCOCC2)[nH]c1=O`, the growth was 108%.

In the case of `C[C@]12CC[C@@H]3c4ccc(O)c([N+](=O)[O-])c4CC[C@H]3[C@@H]1CC[C@@H]2NS(=O)(=O)c1ccc(C(F)(F)F)cc1`, the growth is 25.2%.

For the molecule `Cc1cccc2c3c(sc12)C(c1ccc(F)cc1)C(C#N)=C(/N=C/c1ccc(Cl)cc1)O3` (stereo unspecified), the growth was 36.2%.

`FC(F)(F)c1ccc(-c2nc(-c3nc4cc(Cl)c(Cl)cc4[nH]3)c3ccccn23)cc1`: the growth was 41.9%.

In the case of `COc1ccc(-c2oncc2-c2cc(OC)c3c(c2)OCO3)cc1`, the growth is 10.3%.

For the molecule `CCCCN(CCCC)C(=O)CC`, the growth is 113%.

As to `O=[N+]([O-])c1ccc2[nH]c3nccc(NCc4cccc(Cl)c4)c3c2c1`, the growth is 69%.

With `COc1ccc2c(c1OC)O/C(=C\c1ncc([N+](=O)[O-])n1C)C2=O`, the growth was 69.9%.

Regarding `O=C(CCc1nnc(Cn2cncn2)o1)c1nc2ccccc2[nH]1`, the growth was 104%.

Turning to `CC1(C)CC(=O)C=C(N)C1`, the growth is 90.5%.

`ClC1=C(Cl)C(Cl)=C(Cl)C1=Cc1ccc(Cl)cc1`: the growth was 45.3%.

With `CN1CCN(c2ccc3c(c2)nc(NNC(=O)c2ccncn2)c2cccn23)CC1`, the growth is 19.7%.

Regarding `CCN1CCN(c2nc3ccccc3c3c(=O)c4ccccc4sc23)CC1`, the growth was 35.5%.

On to `O=C1N=C(c2c(-c3[nH]c(=O)c4ccc(Br)cc4c3O)c(O)c3ccccc3c2O)C(=O)c2cc(Br)ccc21`, for which the growth was -11.5% (active).

Regarding `CSC1=C(N)C(=O)c2[nH]cc(CO)c2C1=N`, the growth was -73.5% (active).

For the origin of these results see PubChem BioAssay (NCI).
